For some of these results: Results with a measured potency or affinity are listed apart.
Key:
Parameters in all cases: scale not given: direction of the effect not stated beside the values
[1] = molecular target: Protein translocase subunit SecA (Escherichia coli (strain K12)) (UniProt P10408); assay: Assay to Identify E. coli SecA ATPase Inhibitors; type: functional; conditions: 30 µM
[2] = molecular target: T1, Ubiquitin-activating enzyme e1, putative (Leishmania donovani (strain BPK282A1)) (UniProt E9BSI1); assay: Leishmania donovani Ubiquitin Activating Enzyme (LdE1); type: functional; conditions: 30 µM
T1 sequence (whole entry): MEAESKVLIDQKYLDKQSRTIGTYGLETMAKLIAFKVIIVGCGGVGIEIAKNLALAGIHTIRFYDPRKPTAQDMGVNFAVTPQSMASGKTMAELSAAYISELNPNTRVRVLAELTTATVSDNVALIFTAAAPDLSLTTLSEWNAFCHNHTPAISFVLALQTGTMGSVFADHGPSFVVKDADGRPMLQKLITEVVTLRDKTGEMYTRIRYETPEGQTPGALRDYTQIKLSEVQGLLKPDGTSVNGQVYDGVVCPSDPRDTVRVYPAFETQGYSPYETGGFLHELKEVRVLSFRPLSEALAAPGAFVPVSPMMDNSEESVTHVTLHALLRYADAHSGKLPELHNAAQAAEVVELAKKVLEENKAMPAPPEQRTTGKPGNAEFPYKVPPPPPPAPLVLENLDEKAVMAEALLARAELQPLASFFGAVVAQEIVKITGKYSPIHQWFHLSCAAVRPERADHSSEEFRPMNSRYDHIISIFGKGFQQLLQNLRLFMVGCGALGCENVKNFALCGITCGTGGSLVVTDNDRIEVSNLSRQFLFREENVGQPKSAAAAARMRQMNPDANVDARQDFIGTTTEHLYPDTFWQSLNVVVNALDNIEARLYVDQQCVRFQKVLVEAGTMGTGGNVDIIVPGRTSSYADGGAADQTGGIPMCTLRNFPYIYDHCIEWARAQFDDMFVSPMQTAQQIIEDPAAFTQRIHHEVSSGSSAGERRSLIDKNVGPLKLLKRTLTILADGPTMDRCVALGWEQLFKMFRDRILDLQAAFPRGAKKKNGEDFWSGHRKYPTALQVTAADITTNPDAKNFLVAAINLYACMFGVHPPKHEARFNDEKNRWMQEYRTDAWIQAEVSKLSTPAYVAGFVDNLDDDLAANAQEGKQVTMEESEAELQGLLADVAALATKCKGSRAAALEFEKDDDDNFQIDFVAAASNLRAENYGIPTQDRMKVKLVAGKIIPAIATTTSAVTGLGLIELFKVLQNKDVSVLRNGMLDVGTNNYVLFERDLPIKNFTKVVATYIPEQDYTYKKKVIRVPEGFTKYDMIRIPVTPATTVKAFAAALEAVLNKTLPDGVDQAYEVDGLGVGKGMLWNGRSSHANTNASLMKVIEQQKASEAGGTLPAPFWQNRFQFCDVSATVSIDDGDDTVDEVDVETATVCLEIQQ

[3] = molecular target: AMP-activated protein kinase, AMPK (Homo sapiens) (UniProt P54646+O43741+P54619+Q9UGJ0+Q9Y478+Q13131+Q9UGI9); assay: AMP-dependent Kinase enzyme assay. An in vitro enzyme assay that detects ADP turnover that is directly proportional to AMPK activity. This uses naive AMPK that is activated during the assay with MK-8722; type: functional; conditions: 30 µM
[4] = molecular target: Sialic acid-binding Ig-like lectin 9 (Homo sapiens) (UniProt Q9Y336); assay: Hs-Siglec9 ALPHAscreen SOP 20170721; conditions: 10 µM
Trypanosoma cruzi = assay: Trypanosoma cruzi phosphomannomutase and mannose-1-phosphate guanylyltransferase assay; type: functional; conditions: 10 µM
[5] = molecular target: T2, Arginase-2, mitochondrial (Homo sapiens) (UniProt P78540); assay: in vitro enzyme assay to detect the production of urea directly proportional to the activity of Arginase II; type: functional; conditions: 33.3 µM; also: in the data most compounds retested in dose-response had high values
T2 sequence (whole entry): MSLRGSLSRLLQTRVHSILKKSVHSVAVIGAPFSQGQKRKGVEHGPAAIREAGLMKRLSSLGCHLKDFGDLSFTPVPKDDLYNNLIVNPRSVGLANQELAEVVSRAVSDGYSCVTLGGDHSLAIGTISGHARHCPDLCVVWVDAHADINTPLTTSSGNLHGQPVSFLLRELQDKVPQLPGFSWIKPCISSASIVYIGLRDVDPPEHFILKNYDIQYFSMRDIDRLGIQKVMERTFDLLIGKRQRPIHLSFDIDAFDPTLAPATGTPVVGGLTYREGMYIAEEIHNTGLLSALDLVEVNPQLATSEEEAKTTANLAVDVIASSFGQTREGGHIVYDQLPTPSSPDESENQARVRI

[6] = molecular target: T3, Proteasome subunit beta (Trypanosoma cruzi) (UniProt O96673); assay: Trypanosoma cruzi proteasome chymotrypsin-like activity (TcProtChymo) assay.; also: in the data most compounds retested in dose-response had high values; type: functional; conditions: 9.37 µM
T3 sequence (whole entry): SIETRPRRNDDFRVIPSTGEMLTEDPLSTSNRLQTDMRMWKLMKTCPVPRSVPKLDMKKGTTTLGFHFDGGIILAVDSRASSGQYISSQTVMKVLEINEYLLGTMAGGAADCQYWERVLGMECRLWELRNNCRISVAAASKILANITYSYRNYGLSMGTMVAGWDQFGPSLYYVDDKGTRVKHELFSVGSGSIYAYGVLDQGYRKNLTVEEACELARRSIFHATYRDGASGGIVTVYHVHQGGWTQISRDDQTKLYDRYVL

Homo sapiens = organism: Homo sapiens; assay: To identify inhibition of the IFN signalling (Jak-Stat) pathway via expression of an eGFP reporter gene under the control of an IFN-stimulated response element (ISRE) containing MxA promoter.; type: functional; conditions: 30 µM
[7] = molecular target: T4, Tyrosyl-tRNA synthetase, putative (Trypanosoma cruzi (strain CL Brener)) (UniProt Q4DSP6); assay: Trypanosoma cruzi tyrosyl tRNA synthetase (TcYRS) _High Tyrosine SOP; type: functional; conditions: 30 µM; also: in the data most compounds retested in dose-response had high values
T4 sequence (whole entry): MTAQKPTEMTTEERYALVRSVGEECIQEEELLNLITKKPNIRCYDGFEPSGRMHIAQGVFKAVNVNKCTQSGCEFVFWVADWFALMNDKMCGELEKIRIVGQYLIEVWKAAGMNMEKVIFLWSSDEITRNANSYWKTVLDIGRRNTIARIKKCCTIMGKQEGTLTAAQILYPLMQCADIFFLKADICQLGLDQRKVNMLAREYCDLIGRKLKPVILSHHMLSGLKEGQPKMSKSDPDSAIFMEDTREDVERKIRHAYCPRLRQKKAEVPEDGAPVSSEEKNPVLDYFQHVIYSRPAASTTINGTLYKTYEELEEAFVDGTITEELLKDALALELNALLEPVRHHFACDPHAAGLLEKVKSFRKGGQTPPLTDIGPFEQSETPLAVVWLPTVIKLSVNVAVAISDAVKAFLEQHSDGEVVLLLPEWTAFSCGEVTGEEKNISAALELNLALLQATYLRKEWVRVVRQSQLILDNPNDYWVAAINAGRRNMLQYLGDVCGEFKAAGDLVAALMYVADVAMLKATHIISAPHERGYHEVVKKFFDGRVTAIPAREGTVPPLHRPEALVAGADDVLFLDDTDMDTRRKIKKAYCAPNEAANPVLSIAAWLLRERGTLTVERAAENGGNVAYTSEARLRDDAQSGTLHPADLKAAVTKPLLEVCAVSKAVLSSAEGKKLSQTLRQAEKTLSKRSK

[8] = molecular target: T4, Tyrosyl-tRNA synthetase, putative (Trypanosoma cruzi (strain CL Brener)); assay: Trypanosoma cruzi tyrosyl tRNA synthetase (TcYRS) SOP; type: functional; conditions: 30 µM
[9] = molecular target: Chromo domain-containing protein 1 (Saccharomyces cerevisiae (strain ATCC 204508 / S288c) (Baker's yeast)) (UniProt P32657); assay: ScCHD-1 Enzyme Inhibition Assay; type: functional; conditions: 30 µM; also: in the data most compounds retested in dose-response had high values
Sequence of Chromo domain-containing protein 1 (Saccharomyces cerevisiae (strain ATCC 204508 / S288c) (Baker's yeast)) (P32657 whole entry, the tested form may be a part): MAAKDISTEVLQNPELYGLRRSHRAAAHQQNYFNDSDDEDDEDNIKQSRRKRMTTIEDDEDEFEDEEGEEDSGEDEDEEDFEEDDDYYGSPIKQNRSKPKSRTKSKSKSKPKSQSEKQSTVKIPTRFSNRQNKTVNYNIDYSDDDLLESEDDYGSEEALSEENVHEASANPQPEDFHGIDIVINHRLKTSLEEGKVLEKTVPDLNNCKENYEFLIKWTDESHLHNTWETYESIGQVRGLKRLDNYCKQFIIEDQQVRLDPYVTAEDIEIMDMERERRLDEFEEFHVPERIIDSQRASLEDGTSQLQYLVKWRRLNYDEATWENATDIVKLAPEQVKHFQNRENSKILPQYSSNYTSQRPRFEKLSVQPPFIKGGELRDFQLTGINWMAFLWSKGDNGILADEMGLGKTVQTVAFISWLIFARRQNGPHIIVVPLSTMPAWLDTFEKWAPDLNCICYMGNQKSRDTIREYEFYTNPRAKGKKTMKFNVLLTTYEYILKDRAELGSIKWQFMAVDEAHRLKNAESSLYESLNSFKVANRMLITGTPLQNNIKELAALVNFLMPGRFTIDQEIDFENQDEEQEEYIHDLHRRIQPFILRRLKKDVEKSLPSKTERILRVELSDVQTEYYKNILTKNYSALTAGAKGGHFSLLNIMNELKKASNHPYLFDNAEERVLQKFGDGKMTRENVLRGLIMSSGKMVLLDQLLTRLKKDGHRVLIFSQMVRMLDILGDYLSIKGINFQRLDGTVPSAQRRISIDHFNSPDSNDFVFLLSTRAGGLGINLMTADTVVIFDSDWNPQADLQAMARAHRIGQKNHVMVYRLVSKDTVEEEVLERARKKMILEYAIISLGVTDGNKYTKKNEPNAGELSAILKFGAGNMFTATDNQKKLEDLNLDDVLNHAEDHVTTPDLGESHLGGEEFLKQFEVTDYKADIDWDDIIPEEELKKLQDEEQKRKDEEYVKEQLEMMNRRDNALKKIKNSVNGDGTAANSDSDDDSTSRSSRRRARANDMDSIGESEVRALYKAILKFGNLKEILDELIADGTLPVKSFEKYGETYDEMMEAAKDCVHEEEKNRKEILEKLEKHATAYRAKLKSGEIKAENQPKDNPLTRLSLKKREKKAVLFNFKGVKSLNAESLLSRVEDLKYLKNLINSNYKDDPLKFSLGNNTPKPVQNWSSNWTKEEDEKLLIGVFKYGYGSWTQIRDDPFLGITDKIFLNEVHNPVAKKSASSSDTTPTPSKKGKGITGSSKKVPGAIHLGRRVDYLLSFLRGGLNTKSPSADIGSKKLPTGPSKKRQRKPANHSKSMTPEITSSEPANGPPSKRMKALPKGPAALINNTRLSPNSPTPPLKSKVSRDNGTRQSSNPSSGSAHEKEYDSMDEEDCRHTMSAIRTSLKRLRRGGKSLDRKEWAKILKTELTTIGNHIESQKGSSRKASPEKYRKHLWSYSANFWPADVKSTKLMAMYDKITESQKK

Sequence of Protein translocase subunit SecA (Escherichia coli (strain K12)) (P10408 whole entry): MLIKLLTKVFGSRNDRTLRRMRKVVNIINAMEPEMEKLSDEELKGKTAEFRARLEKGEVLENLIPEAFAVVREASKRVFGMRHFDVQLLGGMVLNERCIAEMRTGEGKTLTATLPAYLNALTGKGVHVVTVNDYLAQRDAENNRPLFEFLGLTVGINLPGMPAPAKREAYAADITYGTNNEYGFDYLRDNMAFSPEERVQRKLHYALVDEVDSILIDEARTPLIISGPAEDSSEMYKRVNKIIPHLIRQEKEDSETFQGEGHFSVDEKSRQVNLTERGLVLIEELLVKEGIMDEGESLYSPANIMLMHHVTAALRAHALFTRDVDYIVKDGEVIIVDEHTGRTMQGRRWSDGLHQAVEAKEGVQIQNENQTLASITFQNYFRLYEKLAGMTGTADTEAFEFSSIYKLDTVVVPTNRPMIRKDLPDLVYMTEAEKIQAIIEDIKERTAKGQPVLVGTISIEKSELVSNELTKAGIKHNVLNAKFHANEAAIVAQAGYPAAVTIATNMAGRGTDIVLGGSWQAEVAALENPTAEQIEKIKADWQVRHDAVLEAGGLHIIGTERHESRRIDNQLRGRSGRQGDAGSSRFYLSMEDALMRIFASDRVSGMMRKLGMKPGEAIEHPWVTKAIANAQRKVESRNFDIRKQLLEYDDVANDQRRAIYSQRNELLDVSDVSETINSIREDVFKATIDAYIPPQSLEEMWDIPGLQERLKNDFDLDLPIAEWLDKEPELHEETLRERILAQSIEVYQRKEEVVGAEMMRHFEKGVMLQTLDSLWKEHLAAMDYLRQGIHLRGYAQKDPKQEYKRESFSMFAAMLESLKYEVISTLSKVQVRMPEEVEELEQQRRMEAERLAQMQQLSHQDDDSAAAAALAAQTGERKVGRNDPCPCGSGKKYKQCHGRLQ
Sequence of Sialic acid-binding Ig-like lectin 9 (Homo sapiens) (Q9Y336 whole entry): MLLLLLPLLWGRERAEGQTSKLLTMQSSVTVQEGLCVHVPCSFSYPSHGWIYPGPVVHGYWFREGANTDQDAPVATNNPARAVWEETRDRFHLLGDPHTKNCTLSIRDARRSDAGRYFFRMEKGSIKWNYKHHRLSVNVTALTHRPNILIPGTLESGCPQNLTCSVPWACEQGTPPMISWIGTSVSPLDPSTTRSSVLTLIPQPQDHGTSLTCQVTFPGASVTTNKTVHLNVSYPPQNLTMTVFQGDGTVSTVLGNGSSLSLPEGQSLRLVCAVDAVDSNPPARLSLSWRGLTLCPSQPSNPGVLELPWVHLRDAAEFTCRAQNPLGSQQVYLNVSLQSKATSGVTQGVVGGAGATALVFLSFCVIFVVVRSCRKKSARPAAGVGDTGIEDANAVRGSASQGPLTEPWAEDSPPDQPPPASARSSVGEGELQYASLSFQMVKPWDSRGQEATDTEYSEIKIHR

| SMILES | Percent Effect [1] [%] | Percent Effect [2] [%] | Percent Effect [3] [%] | Percent Effect [4] [%] | Percent Effect (Trypanosoma cruzi) [%] | Percent Effect [5] [%] | Percent Effect [6] [%] | Percent Effect (Homo sapiens) [%] | Percent Effect [7] [%] | Percent Effect [8] [%] | Percent Effect [9] [%] |
| --- | --- | --- | --- | --- | --- | --- | --- | --- | --- | --- | --- |
| Cc1ccsc1CN(C)C(=O)Cn1nc(-c2ccc(F)cc2)oc1=O | -0.652 | 13.2 | 1.09 | -2.29 | 3.8 | -3.55 | 22.5 | 10.2 | -8.51 | 0 | -6.06 |
| Nc1nccc(NCc2cc3n(n2)CCCN(C(=O)C2CCC2)C3)n1 | -4.85 | 8.22 | 2.89 | 2.05 | -0.794 | -3.59 | 14.5 | 9.88 | 4.17 | 11.1 | -0.468 |
| Cc1cc(C(=O)N2CCc3nnc(N(C)C)cc3C2)c(C)n1C1CC1 | -2.94 | 3.8 | -0.0334 | 0.611 | -0.513 | 4.52 | 16.1 | 14 | 8.33 | 10.1 | -3.64 |
| CNc1cc(N2CCCC2CNCc2ccc(Cl)o2)ncn1 (stereo not given) | -6.85 | 13.5 | -2.54 | 43.1 | 8.98 | 16.2 | 18.9 | 22 | 15.8 | 23.2 | 89.7 |
| CCn1ncc2c1CCCC2NCc1cccc2c1OCCO2 (stereo not given) | -2.98 | -6.33 | 6.39 | -0.488 | -0.718 | 4.09 | 0 | 12.6 | 0 | 2.53 | -17.9 |
| CN(C(=O)NCc1ccncc1)C1CCN(c2ccccc2)C1=O (stereo not given) | -4.85 | 13.2 | -3.87 | 3.74 | 6.58 | -3.06 | 10 | 5.78 | 6.37 | 12.2 | -10.8 |
| COCCn1cc(C(=O)N2CCCC2c2cccc(F)c2)ccc1=O (stereo not given) | 1.54 | -5.41 | -0.655 | 0.523 | -2.7 | 2.38 | 7.07 | -0.304 | -2.65 | -56.1 | -2.35 |
| CN(C)C(=O)C1CCCN1CCCNC(=O)c1ccccc1F (stereo not given) | -2.29 | 8.22 | -4.32 | 2.43 | -0.783 | 0.909 | 15.6 | 12.8 | 5.38 | 12.5 | -3.39 |
| O=C1CCSCC(C(=O)N2CCOCC2)N1 (stereo not given) | -5.1 | 2.74 | -1.73 | -8.51 | -2.74 | -0.455 | 5.5 | 16 | 2.15 | 7.5 | 0.585 |
| Cc1nnc(NCc2ccccc2Cl)c(C#N)c1C | -1.72 | -29.7 | -32.4 | -2.89 | 2.51 | 1.29 | 5.39 | 26.5 | 13.9 | 11 | 5.89 |
| Cc1cc(NC(=O)NCC(C)O)n(C)n1 (stereo not given) | -5.54 | 10.5 | -8.37 | 7.06 | 5.64 | 0 | 12.2 | -5.12 | 2.45 | 12.2 | -14.2 |
| O=C(Nc1cccnc1)[C@H]1C[C@@H]2CN(C(=O)NC3CCCC3)C[C@H]1O2 | -0.299 | 13.5 | 5.36 | -10.3 | -6.94 | 6.69 | 24.5 | -1.23 | 0 | 15.4 | -0.793 |
| COc1ccc(C2Nc3cc(Cl)ccc3C3=NCCN32)cc1OC (stereo not given) | -5.72 | 2.67 | 2.8 | 3.39 | 3.54 | -5.83 | 13.1 | 8.26 | 4.25 | 8.97 | -11.7 |
| Cc1ccoc1C(=O)N1CC[C@H]2O[C@@H](C)C[C@H]2C1 | -5.4 | 21.3 | -6.43 | 2.33 | 5.6 | -45.3 | 9.06 | 2.95 | 8.33 | 22.5 | -8.54 |
| CC(NC(=O)Nc1cccnc1N1CCCC1)c1nncn1C (stereo not given) | -3.96 | 5.41 | -24 | 2.82 | 7.45 | -2.81 | -0.901 | 23.6 | 5.42 | 16.1 | -9.41 |
| COc1ccc(CN2CCc3nc(C4CCCCN4C)ncc3C2)cc1 (stereo not given) | -0.233 | -8 | -0.187 | -0.354 | 3.54 | -2.1 | 28.3 | 11.8 | 21.3 | 26.9 | -1.3 |
| O=C(c1ccco1)N1CCOCC2(CCN(C3CCOCC3)C2)C1 (stereo not given) | -0.734 | 1.33 | -1.65 | 3.4 | -7.47 | -2.29 | 7.95 | 2.53 | 0 | 5.13 | -6.06 |
| COc1ccc(C(CO)NC(=O)Nc2cccc(C#N)c2)cc1 (stereo not given) | -1.84 | 16.2 | -2.87 | 19.4 | 3.86 | -0.952 | 15.3 | 8.24 | 7.94 | 17.1 | -9.96 |
| COc1cccc(CNC(CN2CCN(C)CC2)c2ccccc2)c1 (stereo not given) | -5.66 | 5.41 | -4.3 | -1.53 | -6.75 | 1.74 | 9.19 | 11.2 | 1.07 | 3.7 | -3.35 |
| CCc1ccc(OCC(O)CN2CCC(O)CC2)cc1 (stereo not given) | -6.44 | -2.6 | 5.75 | -12.1 | -4.21 | -1.05 | 5.42 | 11.1 | -2.86 | 0 | -19 |

Source: ChEMBL document CHEMBL3988442, “University of Dundee, Small-Polar-MMV Screening Library” (2021)
